Among the data in PubChem BioAssay (Tox21) are Potency values, retold here.

Several values for one entry are separate records, joined by “and”; a condition that tells them apart may be missing. Equal entries are not always repeated. Records with an inconclusive call do not appear. Entries that show only a call come without a potency. Some compounds were tested as several samples or in several runs, with calls that do not always agree. Activity calls are given as the source filed them. Calls follow the shape of the dose curve; as a rule, active = well fitted cell-killing curve with a large enough effect in the repeat runs; inconclusive = weak or mixed curves, or effect the other way; inactive = flat fitted curve, though single readings scatter.
Potency is read from the fitted curve at half-maximal effect.

A short description of the assay: Nuclear factor erythroid 2-related factor 2/antioxidant responsive element (Nrf2/ARE) small molecule agonists: qHTS cell viability counter screen in human keratinocytes (AID 1919968). Also: nearly all actives have a fitted effect of over 55% in size. Particulars: KeratinoSens HaCaT ARE cells viability, CellTiter-Fluor, 24 h; series mostly up to 92.4 µM. The text has this:
U.S. Tox21 Program National Center for Advancing Translational Sciences [NCATS] Division of Preclinical Innovation [DPI] U.S. Environmental Protection Agency [EPA] National Institutes of Environmental Health Sciences [NIEHS] National Toxicology Program [NTP] U.S. Food and Drug Administration [FDA] Tox21 Assay Overview: Oxidative stress has been implicated in the pathogenesis of a variety of diseases ranging from cancer to neurodegeneration. The antioxidant response element (ARE) signaling pathway plays an important role in the amelioration of oxidative stress. The KeratinoSens (Givaudan, Switzerland) is an in vitro test method which quantifies luciferase induction as a measure of activation of Keap1-Nrf2-antioxidationt/electrophile response element (ARE) dependant pathway in HaCaT human keratinocytes stably transfected with a selectable plasmid. The KeratinoSens assay is a cell-based assay with a reporter cell line to detect potential skin sensitizers by their ability to induce the Nrf2/ARE-response. The activation of the report gene under culture conditions can be detected by ONE-Glo Luciferase Assay System (Promega, Madison, WI). This cell line has been used to screen the Tox21 10K compound library to identify agonists that induce oxidative stress. The cytotoxicity of the Tox21 compound library against the KS-ARE cell line was tested in parallel by measuring the cell viability using CellTiter- Fluor assay system (Promega, Madison, WI) in the same wells.
Tox21 Assay Protocol Summary: HaCaT derived cell line KeratinoSens were dispensed at 1,500 cells/5uL/well in 1536-well white wall/solid bottom plates using a Multidrop Combi (ThermoFisher Scientific, Waltham, MA) dispenser. After the assay plates were incubated at 37 C/5% CO2 for 5 h, 23 nL of compounds dissolved in DMSO, positive controls or DMSO only was transferred to the assay plate by a pintool workstation (Kalypsys, San Diego, CA). The plates were incubated at 37 C/5% CO2 for 23 h, followed by addition of 1uL/well of CellTiter-Fluor reagent into the assay plates using a Flying Reagent Dispenser (Aurora Discovery, San Diego, CA) for cell viability readout that measures cytotoxicity. After 1 h incubation at 37 C/5% CO2 the fluorescence intensity was measured using a ViewLux (PerkinElmer, Shelton, CT) plate reader.
Consider `Nc1c(Cl)c(Cl)nc(C(=O)O)c1Cl`, for which the Potency result was “inactive”. The result for `CC(Cl)CCl` (stereo not given) reads “inactive”. Turning to `CCOC(=O)C(C)OC(=O)c1cc(Oc2ccc(C(F)(F)F)cc2Cl)ccc1[N+](=O)[O-]` (stereo not given), the Potency result is “inactive”. The result for `O=[N+]([O-])c1ccccc1` reads “inactive”; that for `Cl`, “inactive”; that for `C[C@]12CCC(=O)C[C@@H]1CC[C@@H]1[C@@H]2CC[C@]2(C)[C@@H](O)CC[C@@H]12`, “inactive”. The result for `Nc1ccccc1Cl` reads “inactive”; that for `CCOc1nc(F)cc2nc(S(=O)(=O)Nc3c(Cl)cccc3Cl)nn12`, “inactive”. The result for `C/C(=N\NC(=O)Nc1cc(F)cc(F)c1)c1ncccc1C(=O)O` reads “inactive”; that for `C=C(C)[C@H]1Cc2c(ccc3c2O[C@@H]2COc4cc(OC)c(OC)cc4[C@@H]2C3=O)O1`, “inactive and 29.8 nM (active)”. With `Cn1c(N)nc2c3cccnc3ccc21`, the Potency entry was “inactive”. The result for `O=S(=O)(O)C(F)(F)C(F)(F)C(F)(F)C(F)(F)C(F)(F)C(F)(F)C(F)(F)C(F)(F)F` reads “inactive and 61.1 µM (active)”; that for `CCOC(=O)CC(SP(=S)(OC)OC)C(=O)OCC` (stereo not given), “inactive”; that for `O=C(O)c1cc(Cl)ccc1Cl`, “inactive”. The result for `NC(=S)c1c(Cl)cccc1Cl` reads “inactive”.

Consider `CC(C)COC(=O)c1ccccc1C(=O)OCC(C)C`, for which the Potency result is “inactive”. The result for `Cl/C=C/Cl` reads “inactive”; that for `Cc1ccc(N)cc1N`, “inactive”; that for `O=NN1CCCCCCC1`, “inactive”. The result for `O=P(OCCCl)(OCCCl)OCCCl` reads “inactive”; that for `Clc1ccc(C(Cl)(Cl)Cl)cn1`, “inactive”.

For `CCC(C)C(C)(COC(N)=O)COC(N)=O` (stereo not given), the Potency result is “inactive”. The result for `CNC(=O)Oc1cccc2c1OC(C)(C)C2` reads “inactive”; that for `CCCC[N+]1(C)CCCC1`, “inactive”; that for `Oc1cc(Cl)ccc1Cl`, “inactive”.

Take `COc1ccccc1N`: the Potency entry was “inactive”. In the case of `C=CC1CC=CCC1` (stereo not given), the Potency entry is “inactive”. The result for `C=CC#N` reads “inactive”; that for `COCCC#N`, “inactive”.

For `CN(C)C(=S)SSC(=S)N(C)C`, the Potency was 95.5 nM (active) and 137 nM (active) and 119 nM (active). The result for `CCCC[n+]1ccccc1` reads “inactive”; that for `CC(C)Oc1cc(-n2nc(C(C)(C)C)oc2=O)c(Cl)cc1Cl`, “inactive”; that for `OCc1ccco1`, “inactive”.

For `CCc1cccc(C)c1N(C(=O)CCl)C(C)COC` (stereo not given), the Potency entry is “inactive”. The result for `O=C/C=C/c1ccccc1` reads “inactive”.

With `O=C/C=C/c1ccco1`, the Potency entry was “inactive”.

For the compound `CN=C=O`, the Potency entry is “inactive”.

For `CCCCOCC1CO1` (stereo not given), the Potency entry was “inactive”. The result for `C[C@]12CC[C@H]3[C@@H](CC=C4C[C@@H](O)CC[C@@]43C)[C@@H]1CC[C@@H]2O` reads “inactive”.

Regarding `COC(C)(C)C`, the Potency entry is “inactive”.
